# Only some compounds are listed: those with a hit (about 3.8% of all), similar ones and a draw of the others.
# HepG2 viability: qHTS for Inhibitors of TGF-b: Cytotox Counterscreen; HepG2 CAGA-GFP viability, ATP luminescence, 18 h; actives 0.76% (n = 410,000); AID 588856, 2011; Potency, µM (titrated, usually from 46.1 µM), for the others: at the top dose activity change, negative = cytotoxicity, actives largely listed as cytotoxic
#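 HepG2 CAGA-GFP cells (1000/well, DMEM with 1% FBS) received compound, then TGF-beta at 500 pg/mL final, and were incubated 18 hours at 37 degrees C. Viability was read by CellTiter-Glo luminescence. Media-only wells were set as complete cell-killing and DMSO as no toxicity.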
# ATXN viability: Viability Counterscreen for Primary qHTS for Inhibitors of ATXN expression | actives 0.49% (n = 400,000) | S2 cells (HEK-293 line with an ATXN2-luciferase reporter) viability, CellTiter-Fluor protease fluorescence, 24 h | Potency, µM (top dose mostly 56.7 µM), usual class: cytotoxic; further: nearly all actives have a fitted effect of over 40% in size
# HT1080-NT tox: qHTS for induction of synthetic lethality in tumor cells producing 2HG: qHTS for the HT-1080-NT fibrosarcoma cell line; HT-1080-NT fibrosarcoma viability, CellTiter-Glo ATP luminescence, 48 h; Potency, µM (doses to about 46.1 µM), inactives show top-dose activity, negative = less viability, hits mostly cytotoxic; actives 1.6% (n = 360,000); AID 686970, 2013;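 further: NT is the 2HG producing partner of a matched IDH1 knockdown line; 0% = DMSO-treated cells and -100% = media-only wells without cells; nearly all actives have a fitted effect of over 55% in size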
#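 Viability of the 2HG-overproducing fibrosarcoma line after 48 hours of compound exposure at 37 degrees C was determined by luminescence with CellTiter-Glo, and concentration-effect curves were then fitted and categorized.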
# HT1080 IDH1KD tx: qHTS for induction of synthetic lethality in tumor cells producing 2HG: qHTS for the HT-1080-IDH1KD cell line; HT-1080 IDH1 knockdown viability, ATP luminescence, 48 h; Potency, µM (highest dose often 46.1 µM), for inactives: at the highest dose activity, negative = toxicity, hits mostly cytotoxic; actives 2% (n = 360,000); AID 686971, 2013;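 further: 0% = DMSO wells and -100% = cell-free medium wells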
#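 % activity derives from luminescence (CellTiter-Glo), normalised to DMSO and no-cell wells. HT-1080-IDH1KD cells, 750/well, had 48 h compound exposure at 37 °C.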
# TGFb inhibitor: qHTS for Inhibitors of TGF-b | HepG2 CAGA-GFP TGF-b/SMAD3 reporter, GFP fluorescence, 18 h; TGF-beta stimulated, 500 pg/mL final | Potency, µM (doses to about 46.1 µM), without a hit: at the highest dose activity, negative = inhibition, actives largely listed as inhibitors | actives 1.2% (n = 410,000) | AID 588855, 2011; further: on the % scale 0 is the no-effect control and ±100 the full control effect; nearly all actives have a fitted effect of over 65% in size
#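 GFP signal (ex488/em500-530) from TGF-beta-stimulated HEPG2 CAGA-GFP cells, 500 pg/mL final, 18 h at 37 degrees C in DMEM plus 1% FBS, normalized to unstimulated and DMSO-stimulated controls.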
# ATXN2 expr inh: Primary qHTS for Inhibitors of ATXN expression. HEK-293 ATXN2-luciferase reporter, luminescence, 24 h. Potency, µM (top dose mostly 57 µM), for inactives: top-dose activity change, negative = inhibition, most hits filed as inhibitors. actives 0.72% (n = 360,000). AID 1745845, 2022; further: on the % scale 0 is the no-effect control and ±100 the full control effect; nearly all actives have a fitted effect of over 55% in size
#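 qHTS (up to 57 uM final) was run with 24 h compound exposure of reporter cells at 37 °C. Each well was multiplexed: SteadyGlo luminescence measured ATXN2-luciferase expression after a fluorogenic Gly-Phe-AFC viability readout (25 uM final).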
# * marks the source's active call; other numbers are inactive results; i = inactive; ? = inconclusive; · = not tested or not shown; [ ] = dose if it differs, or a comment. The call rests on the fitted dose curve; in most records, active means well fitted curve in the direction sought with a large enough effect; inconclusive means small, poorly fitted or top-dose-only effect, or another doubt; inactive means no such curve, though single readings can be large; an effect the other way counts as inactive or inconclusive. Potency means the concentration at half of the fitted maximal effect.
SMILES,HepG2 viability,ATXN viability,HT1080-NT tox,HT1080 IDH1KD tx,TGFb inhibitor,ATXN2 expr inh
O=C(Nc1ccc(Oc2ccccc2)cc1)c1ccc2sc([C@H]3C[C@H](O)[C@@H](CO)O3)nc2c1,-28.2%,?,7.31µM*,2.59µM*,-0.7%,?
COc1ccc(NCc2nnc(SCC(=O)c3ccc(OC)cc3)o2)cc1,-34.5%,i,-1.2%,?,21.0%,3.0%
Cc1ccccc1NC(=O)COC(=O)c1cccc(S(=O)(=O)N2CCCCC2)c1,-17.3%,i,-1.2%,-5.7%,-7.3%,-2.9%
O=[N+]([O-])c1cc(CN2CCCC2)c2cccnc2c1O,0.7%,i,16.4µM*,?,6.1%,-9.9%
CCCC(=O)O[C@]1(C(=O)COC(=O)CC)CC[C@H]2[C@@H]3CCC4=CC(=O)CC[C@]4(C)[C@H]3[C@@H](O)C[C@@]21C,·,i,·,·,·,4.9%[25.6 µM]
c1cn2c(NC3CCCCC3)c(-c3ccc(SC4CCCCC4)cc3)nc2cn1,-0.8%,·,?,?,2.82µM*,10.0%
Oc1c(CN2CCCCC2)cc(COCc2ccccc2)c2cccnc12,-93.1%,?,7.31µM*,2.91µM*,?,3.16µM*
O.O=C([O-])CC([S-])C(=O)[O-].[Au+].[Na+].[Na+] (stereo not drawn),·,i,·,·,·,·
CCCCC(=O)NC(c1ccccc1OC)c1ccc2cccnc2c1O (stereo not drawn),-8.1%,i,?,2.59µM*,?,3.98µM*
CC(C)(C)C(=O)Nc1ccc(C(=O)NCc2cccnc2)cc1,10.7%,i,16.5%,11.7%,-8.0%,24.3%
CCOc1ccc(NC(=O)C(C)n2c(=O)cc(C)c3c(C)nn(-c4ccccc4)c32)cc1 (stereo not drawn),6.1%,?,·,·,-13.9%,1.2%
CC1(C(=O)Nc2cccc3cccnc23)CCN1Cc1ccccc1OC(F)F (stereo not drawn),-39.4%,?,?,?,?,?
CCc1nc2sc3ccccc3c(=O)c2c(=O)n1Cc1ccco1,-8.4%,i,?,25.9µM*,-3.1%,115.8%
C#CCOc1ccc(C2C(C(=O)OC)=C(C)NC3=C2C(=O)c2ccccc23)cc1OCC (stereo not drawn),6.4%,?,·,·,5.9%,-22.6%
Cc1c(Cl)ccc2sc(N3CCN(C(=O)C4CC4)CC3)nc12,-40.9%,?,·,·,17.8µM*,0.0%
COc1ccc(Nc2nc3ccccc3n3c(N)nnc23)cc1,-24.3%,i,·,·,5.0%,2.3%
O=C1NC(c2ccc(Br)cc2)=N/C1=C/c1ccco1,4.8%,i,-14.4%,-23.2%,-0.3%,21.2%
COc1ccccc1-c1cc(C(F)(F)F)nc(S(=O)(=O)CCCC(=O)Nc2cccnc2Cl)n1,1.6%,?,14.6µM*,25.9µM*,?,?
CCCC[C@@H](CNC)NC[C@H](Cc1ccc(O)cc1)NCCc1ccc(OCC)cc1,12.6µM*,?,?,-24.0%,?,?
Cc1ccc2nc(-c3ccccn3)c(N)n2c1,10µM*,i,-26.9%,?,16.7%,0.0%
C=C[C@@]1(C)C[C@H](OC(=O)CSC(C)(C)CNC(=O)[C@@H](N)C(C)C)[C@@]2(C)C(C)CC[C@@]3(CCC(=O)[C@@H]32)[C@H](C)[C@H]1O (stereo partly drawn),-33.5%,·,·,·,?,·
Cc1ccc(NC(=O)C2CCN(S(=O)(=O)c3ccc4c(c3)NC(=O)C(C)S4)CC2)cc1Cl (stereo not drawn),-11.3%,?,?,?,2.24µM*,·
CC(C)(C)CC(=O)NC(=S)NCCc1ccccc1,-19.0%,i,?,10µM*,-20.3%,36.4%
Cc1cc(CNC(=O)c2ccc3nc(Cc4ccccc4F)oc3c2)nn1C,0.1%,i,13.4%,13.2%,-11.2%,57.0%
Cc1ccc(CNC(=O)c2cc3c(s2)-c2ccc(Cl)cc2SC3)cc1,0.0%,i,·,·,-4.0%,-3.7%
SMILES,HepG2 viability,ATXN viability,HT1080-NT tox,HT1080 IDH1KD tx,TGFb inhibitor,ATXN2 expr inh
O=C(CCl)N(c1ccc(Cl)cc1)c1c[nH]c2ccccc12,17.8µM*,17.8µM*,7.31µM*,4.61µM*,15.8µM*,?
CC(/C=N/NC(=O)CSc1nc(C)cc(C)n1)=C\c1ccccc1,-1.4%,i,1.4%,-0.6%,65.2%,-13.2%
Cn1c(=O)c2cc(NC(=O)Cc3ccccc3F)ccc2n1-c1ccc(C(C)(C)C)cc1,-19.3%,?,?,-28.3%,?,-11.5%
O=C(Nc1ccc(-c2csc(Nc3ccccc3)n2)cc1)c1cc([N+](=O)[O-])cc(C(F)(F)F)c1,-12.6%,12.6µM*,0.6%,-15.6%,?,?
O=C1CCC(C(=O)OCC(=O)c2ccccc2)N1 (stereo not drawn),-3.7%,i,17.5%,17.3%,?,-14.1%
O=C(c1ccccc1C(F)(F)F)N1CCOc2c(cc(-c3nc4ccccc4s3)cc2OC2CCOC2)C1 (stereo not drawn),·,i,·,·,·,·
Cc1ccc(C(=O)N2C(CC(=O)Nc3ccc(Cl)cc3)C(=O)NC3CCCCC32)cc1 (stereo not drawn),0.1%,i,5.8µM*,5.17µM*,-28.1%,-15.0%
N#CCC(=O)N/N=C/c1ccc(Cl)cc1,36.5%,i,-11.5%,0.3%,21.2%,14.4%
COc1cc(C(=O)N2CCN(c3cc(Cl)ccc3Cl)CC2)cc(OC)c1OC,0.9%,?,1.3µM*,0.651µM*,?,4.6%
C[C@H]1CN([C@@H](C)CO)C(=O)c2cccc(NC(=O)Nc3ccc(C(F)(F)F)cc3)c2O[C@@H]1CN(C)S(=O)(=O)c1ccc(Cl)cc1,-87.7%,·,?,25.9µM*,?,?
COc1ccc(Cl)cc1Nc1sc(C(=O)c2ccccc2)c(N)c1C(=O)Nc1ccccc1,-33.0%,?,·,·,15.8µM*,-10.3%
CCOC(=S)SCC(=O)N1CCc2cc(OC)ccc2C1C1C(=O)CCCC1=O (stereo not drawn),-1.4%,i,?,23.1µM*,?,1.0%
O=C(Nc1cccc(C(=O)N2CCN(c3ccc(F)cc3)CC2)c1)c1nsc2ccccc12,-31.9%,?,·,·,1.0%,?
O=C(COC(=O)C12CC3CC(CC(Br)(C3)C1)C2)NCc1ccco1,2.3%,·,·,·,-15.0%,·
COc1cccc2sc3cc(C#CC4(O)CCCCC4)ccc3c(=O)c12,7.08µM*,?,?,?,7.08µM*,?
Cc1nn(Cc2cccc(C(=O)N3N=C(C(F)F)CC3(O)C(F)F)c2)c(C)c1[N+](=O)[O-] (stereo not drawn),-18.5%,i,-19.2%,?,-0.3%,-7.4%

# Bioassay records (PubChem BioAssay)
